# Measured values published in PubChem BioAssay (EPA / NIEHS).
# Inconclusive results are not listed. The source made the active and inactive calls. Rule for the calls, unless noted: active = hit-call score of the fitted dose curve at least 0.9, where 1 is the maximum; inactive = score below 0.9.
# Legend:
# [1] = CCTE_Harrill_HTTr_Viability_MCF7: CCTE's 6-hour Cell Viability Assessment for the High-Throughput Transcriptomics (HTTr) Platform, in MCF-7 cells cultured in DMEM + 10% fetal bovine serum, Harrill Lab (AID 2284010)
# Outline: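 Propidium iodide exclusion, imaged by high-content analysis, gauged viability after a six-hour exposure across eight concentrations. Cells were MCF-7 grown in DMEM with 10% fetal bovine serum; fits run in both directions against DMSO.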
# [2] = CCTE_Harrill_HTTr_Apoptosis_MCF7: CCTE's 6-hour Apoptosis Assessment for the High-Throughput Transcriptomics (HTTr) Platform, in MCF-7 cells cultured in DMEM + 10% fetal bovine serum, Harrill Lab (AID 2284011)
# Outline: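 Cells are dosed with test chemicals at eight concentrations and imaged 6 hours later for caspase-3/7 activity using a green fluorogenic detection reagent. Activity is fitted in both directions against DMSO controls.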
# [3] = CCTE_Harrill_HTTr_CellCount_MCF7: CCTE's Cell Proliferation Assessment for the High-Throughput Transcriptomics (HTTr) Platform, Harrill Lab (AID 2284012; active = hit-call score of the fitted dose curve at least 0.9, where 1 is the maximum;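 note: cells exposed to compound for six hours; intended direction is loss of nuclei count meaning fewer cells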)
# Outline: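 Cell count from high-content imaging of Hoechst-labeled nuclei serves as viability/growth readout. Chemicals were applied to MCF-7 cells in eight concentrations for six hours, with fitting in both directions relative to DMSO.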
# [4] = CCTE_Deisenroth_AIME_96WELL_CTox_Active: Cytotoxicity Assessment (CTOX) in CCTE's 96-well Estrogen Receptor Transactivation Assay with AIME metabolic competence (metabolism positive), Deisenroth Lab (AID 2284028; active = hit-call score of the fitted dose curve at least 0.9, where 1 is the maximum)
# Outline: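 Cytotoxicity in VM7Luc4E2 breast cells after 24 h exposure to medium from a 2 h metabolic pre-incubation with induced rat hepatic S9 in alginate microspheres; fluorescent live-cell protease readout, 10-point series 0.002–200 uM, n=4.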
# [5] = CCTE_Deisenroth_AIME_96WELL_CTox_Inactive: Cytotoxicity Assessment (CTOX) in CCTE's 96-well Estrogen Receptor Transactivation Assay without AIME metabolic competence (metabolism negative), Deisenroth Lab (AID 2284029; active = hit-call score of the fitted dose curve at least 0.9, where 1 is the maximum)
# Outline: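 Metabolism-negative mode: alginate-water lids without rat S9, 2 h pre-incubation of 10-point series (0.002 - 200 uM). Conditioned medium on VM7Luc4E2 cells 24 h; loss of fluorescent live-cell protease signal marks cytotoxicity.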
# [6] = target: Estrogen receptor (Homo sapiens) (UniProt P03372); test: CCTE_Deisenroth_AIME_96WELL_LUC_Active: CCTE's 96-well Estrogen Receptor Transactivation Assay with AIME metabolic competence (ERTA luciferase; metabolism positive), Deisenroth Lab (AID 2284023; active = hit-call score of the fitted dose curve at least 0.9, where 1 is the maximum)
# Outline: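 Metabolism-positive mode: induced rat hepatic S9 in alginate microspheres conditions test solutions (0.002 - 200 uM, 10 points) for 2 hours. VM7Luc4E2 ER luciferase reporter cells then exposed 24 h; positive-direction fit against 17beta-estradiol, n=4 typical.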
# [7] = target: Estrogen receptor (Homo sapiens) (UniProt P03372); test: CCTE_Deisenroth_AIME_96WELL_LUC_Inactive: CCTE's 96-well Estrogen Receptor Transactivation Assay without AIME metabolic competence (ERTA luciferase; metabolism negative), Deisenroth Lab (AID 2284025; active = hit-call score of the fitted dose curve at least 0.9, where 1 is the maximum)
# Outline: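 Metabolism-negative arm: chemicals (0.002–200 uM, 10 points) incubated 2 h with alginate-water microspheres, then medium moved onto VM7Luc4E2 cells for 24 h luciferase read-out. Positive direction vs 17beta-estradiol; n≥4 experiments.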
# Estrogen receptor (Homo sapiens), sequence (P03372 whole entry, looked up): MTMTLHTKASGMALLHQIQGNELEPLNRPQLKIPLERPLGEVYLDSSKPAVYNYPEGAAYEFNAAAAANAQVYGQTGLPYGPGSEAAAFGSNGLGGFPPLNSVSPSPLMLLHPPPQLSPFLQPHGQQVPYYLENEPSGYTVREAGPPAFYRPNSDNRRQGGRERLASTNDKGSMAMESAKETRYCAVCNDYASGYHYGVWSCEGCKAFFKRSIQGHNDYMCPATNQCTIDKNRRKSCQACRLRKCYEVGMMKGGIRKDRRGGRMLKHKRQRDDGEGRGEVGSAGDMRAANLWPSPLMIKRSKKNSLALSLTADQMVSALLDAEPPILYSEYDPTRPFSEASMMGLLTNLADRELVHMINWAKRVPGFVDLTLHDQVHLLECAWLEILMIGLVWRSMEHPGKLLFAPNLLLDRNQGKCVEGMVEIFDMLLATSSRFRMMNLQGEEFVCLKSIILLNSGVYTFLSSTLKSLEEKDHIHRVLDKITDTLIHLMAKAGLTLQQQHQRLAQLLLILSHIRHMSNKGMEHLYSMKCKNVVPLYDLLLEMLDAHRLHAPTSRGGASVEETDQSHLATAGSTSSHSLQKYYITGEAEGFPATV
structure (smiles),measurement,setting,value
NCCO,outcome,[1],inactive
same,outcome,[2],inactive
same,outcome,[3],inactive
Oc1ccc2c(c1)OC[C@@H](N1CCC(O)(c3ccc(F)cc3)CC1)[C@H]2O,outcome,[1],inactive
same,outcome,[2],inactive
same,outcome,[3],inactive
COC(=O)c1ccc(O)cc1,outcome,[1],inactive
same,outcome,[3],inactive
O=C(N[C@@H](Cc1ccccc1)[C@@H](O)C(=O)N1C[C@@H](O)[C@@H](O)C1)c1cc2cc(Cl)ccc2[nH]1,outcome,[1],inactive
same,outcome,[3],inactive
CC(C)c1ccc(C(=O)N=C(N)N)cc1S(C)(=O)=O,outcome,[1],inactive
same,outcome,[3],inactive
NC(=O)Cn1c(=O)cc(CCN2CCN(c3nccc4sccc34)CC2)c2ccc(F)cc21,outcome,[1],inactive
same,outcome,[3],inactive
CCCCCCCCCCCC(=O)OC,outcome,[1],inactive
same,outcome,[3],inactive
CCCCc1ccc2c(n1)[C@@H](c1ccc(OC)cc1C[C@H](C)C(=O)O)[C@H](C(=O)O)[C@H]2c1ccc2c(c1)OCO2,outcome,[1],inactive
same,outcome,[3],inactive
O=C(O)Cc1ccccc1Nc1c(Cl)cccc1Cl,outcome,[1],inactive
same,outcome,[3],inactive
COc1cc(C=O)ccc1O,outcome,[1],inactive
same,outcome,[3],inactive
Cc1cccc([N+](=O)[O-])c1C,outcome,[1],inactive
same,outcome,[2],inactive
same,outcome,[3],inactive
O=[N+]([O-])C(CO)(CO)CO,outcome,[1],inactive
same,outcome,[3],inactive
O=c1[nH]cc(F)c(=O)[nH]1,outcome,[1],inactive
same,outcome,[2],inactive
same,outcome,[3],inactive
Cc1nc(C)nc(N2C[C@@H](C)N(c3ccnc([C@@H](C)O)n3)[C@@H](C)C2)n1,outcome,[1],inactive
same,outcome,[3],inactive
CCc1c(C(=O)NN2CCCCC2)nn(-c2ccc(Cl)cc2Cl)c1-c1ccc(Br)cc1,outcome,[1],inactive
same,outcome,[3],inactive
CCNc1cccc(C)c1,outcome,[1],inactive
same,outcome,[2],inactive
same,outcome,[3],inactive
CC1=C(/C=C/C(C)=C/C=C/C(C)=C/CO)C(C)(C)CCC1,outcome,[1],inactive
same,outcome,[3],inactive
CCCCCCCCCCC,outcome,[1],inactive
same,outcome,[3],inactive
Oc1ccc2ccccc2c1N=Nc1ccccc1,outcome,[1],inactive
same,outcome,[3],inactive
CCOC(=O)CCC(=O)OCC,outcome,[1],inactive
same,outcome,[2],inactive
same,outcome,[3],inactive
COc1cc(S(=O)(=O)O)c(C)cc1N=Nc1c(O)ccc2cc(S(=O)(=O)O)ccc12,outcome,[1],inactive
same,outcome,[2],inactive
same,outcome,[3],inactive
COc1cccc2c1C(=O)c1c(O)c3c(c(O)c1C2=O)C[C@@](O)(C(=O)CO)C[C@@H]3O[C@H]1C[C@H](N)[C@H](O)[C@H](C)O1,AC50,[1],37.5 µM (active)
same,AC50,[4],51.6 µM (active)
same,AC50,[5],68.2 µM (active)
Cc1c(C(=O)O)c(O)cc2c1C(=O)c1c(O)c([C@@H]3O[C@H](CO)[C@@H](O)[C@H](O)[C@H]3O)c(O)c(O)c1C2=O,outcome,[1],inactive
same,outcome,[2],inactive
same,outcome,[3],inactive
COc1cc(/C=C/C(=O)CC(=O)/C=C/c2ccc(O)c(OC)c2)ccc1O,outcome,[1],inactive
same,outcome,[3],inactive
same,outcome,[6],inactive
same,outcome,[7],inactive
same,AC50,[4],63 µM (active)
same,AC50,[5],93.8 µM (active)
CC1(C)NC(=O)NC1=O,outcome,[1],inactive
same,outcome,[2],inactive
same,outcome,[3],inactive
COCCOCCOC,outcome,[1],inactive
same,outcome,[2],inactive
same,outcome,[3],inactive
